Assay [1] is described as follows: Cytometry Cell-Based qHTS for Inhibitors of the mTORC1 Signaling Pathway in MEF cells (AID 2668). Also: potency is read from the fitted curve at half-maximal effect. Put shortly: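 MEFs (Tsc2-/-, p53-/- stably expressing WT Tsc2) treated 24 h at 37 degree Celsius, fixed, stained with Alexa-488 anti-phospho-rpS6 Ser235/236 and propidium iodide; Acumen laser scanning. Reported as % positive cells, phospho-S6 normalized to PI.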
Assay [2] can be described thus: Validation screen for inhibitors of Lassa infection (AID 463096; calls by dose curve; also: potency is read from the fitted curve at half-maximal effect).
Assay [3] can be described thus: Validation screen for small molecules that induce DNA re-replication in MCF 10A normal breast cells (AID 463097). Also: nearly all actives have a fitted effect of over 60% in size. Also: potency is read from the fitted curve at half-maximal effect. Summed up:
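MCF 10A cells exposed to compound 48 hr at 37 C, 5% CO2, then Hoechst-stained 40 min. Laser-scanning imaging of nuclear DNA content (405 nm ex, 500-530 nm em); re-replication scored as rise in nuclei with elevated fluorescence intensity.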

Assay [4] concerns the target Ubiquitin carboxyl-terminal hydrolase 2 (Homo sapiens) (UniProt O75604). Briefly: qHTS Validation Assay for Inhibitors of Ubiquitin-specific Protease USP2a Using CHOP2 as the Reporter (AID 463106). Summed up:
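10nM USP2 core + cpd, 30min RT; add 25nM Ub-CHOP2/25nM substrate; 60min RT; FI 485/531nm. Buffer Tris pH 8.0, CaCl2, BME, CHAPS. Norm. to NEM = 100% inhibition; time-zero read flags fluorescent artifacts.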
In general terms: qHTS replaces the single test concentration by a dilution series.

Assay [5] deals with DNA polymerase III PolC-type (Bacillus subtilis (strain 168)) (UniProt P13267). In words: qHTS Validation Assay for the Inhibitors of DNA Replication in Gram-Positive Bacteria (AID 485295). Also: potency is read from the fitted curve at half-maximal effect. Put shortly: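 Reconstituted B. subtilis Pol III holoenzyme (PolC, beta clamp, SSB, primase) preincubated with compound, then M13Gori single-stranded circular template with dNTPs/NTPs added; room temperature reaction. Stopped with EDTA/PicoGreen; dsDNA fluorescence read, EDTA as full-inhibition control.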
DNA polymerase III PolC-type (Bacillus subtilis (strain 168)), sequence (P13267 whole entry, looked up): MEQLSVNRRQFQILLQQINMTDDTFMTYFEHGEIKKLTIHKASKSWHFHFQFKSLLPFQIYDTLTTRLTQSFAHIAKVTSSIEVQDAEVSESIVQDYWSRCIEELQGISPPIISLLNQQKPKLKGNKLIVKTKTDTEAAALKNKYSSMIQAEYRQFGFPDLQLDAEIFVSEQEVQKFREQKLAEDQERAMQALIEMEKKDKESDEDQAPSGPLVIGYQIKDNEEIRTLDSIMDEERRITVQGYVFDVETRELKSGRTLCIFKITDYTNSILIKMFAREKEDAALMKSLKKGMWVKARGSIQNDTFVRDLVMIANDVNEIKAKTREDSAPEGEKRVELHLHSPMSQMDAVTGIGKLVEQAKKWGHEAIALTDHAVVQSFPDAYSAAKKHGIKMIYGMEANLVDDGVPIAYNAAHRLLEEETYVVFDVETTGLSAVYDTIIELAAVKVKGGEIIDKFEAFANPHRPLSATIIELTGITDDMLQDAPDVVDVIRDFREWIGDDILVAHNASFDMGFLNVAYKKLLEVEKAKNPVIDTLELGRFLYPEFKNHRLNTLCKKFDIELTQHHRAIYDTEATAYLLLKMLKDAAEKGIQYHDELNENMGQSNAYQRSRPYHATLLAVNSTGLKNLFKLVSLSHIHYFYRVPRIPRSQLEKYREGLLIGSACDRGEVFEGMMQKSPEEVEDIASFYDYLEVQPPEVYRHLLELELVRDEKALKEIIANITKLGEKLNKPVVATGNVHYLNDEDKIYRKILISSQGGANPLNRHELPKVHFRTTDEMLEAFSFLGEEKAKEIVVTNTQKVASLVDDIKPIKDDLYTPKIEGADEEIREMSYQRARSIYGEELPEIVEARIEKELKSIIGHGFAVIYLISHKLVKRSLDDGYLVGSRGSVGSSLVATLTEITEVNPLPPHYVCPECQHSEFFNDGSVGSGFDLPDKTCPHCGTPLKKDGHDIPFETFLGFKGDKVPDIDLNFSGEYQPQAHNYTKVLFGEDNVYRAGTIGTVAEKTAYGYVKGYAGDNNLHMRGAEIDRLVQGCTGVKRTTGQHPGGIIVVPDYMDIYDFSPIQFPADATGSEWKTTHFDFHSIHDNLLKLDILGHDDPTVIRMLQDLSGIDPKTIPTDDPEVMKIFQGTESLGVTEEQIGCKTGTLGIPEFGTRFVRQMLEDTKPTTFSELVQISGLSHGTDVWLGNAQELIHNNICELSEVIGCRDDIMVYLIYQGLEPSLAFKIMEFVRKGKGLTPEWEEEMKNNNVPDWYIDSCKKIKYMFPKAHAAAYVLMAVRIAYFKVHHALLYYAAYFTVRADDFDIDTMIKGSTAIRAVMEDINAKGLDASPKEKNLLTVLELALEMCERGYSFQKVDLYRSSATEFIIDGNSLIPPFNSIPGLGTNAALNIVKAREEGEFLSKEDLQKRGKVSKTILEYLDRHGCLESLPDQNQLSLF

Assay [6] deals with Tumor susceptibility gene 101 protein (Homo sapiens) (UniProt Q99816). In words: qHTS Validation Assay for Iinhibitors of HIV-1 Budding by Blocking the Interaction of PTAP/TSG101 (AID 485342; calls by dose curve). Put shortly:
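Tsg101 binding domain (10 uM) with FITC-labeled PTAP peptide (50 nM) in HEPES pH 7.5 buffer, 20 min at r.t. with compounds. Binding measured by fluorescence polarization.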

The nature of assay [7]: qHTS Validation Assay to Find Inhibitors of Chronic Active B-Cell Receptor Signaling (AID 485345; active = well fitted curve in the direction sought with a large enough effect in the main read-out, with a control signal flat, not every such curve was filed as active; also: potency is read from the fitted curve at half-maximal effect). Summed up:
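Read-out: ratio of filter-corrected green (IkappaBalpha fusion) to red (native) luciferase signal in doxycycline-induced TMD8 cells after 4 h at 37C. Titration spanned 46 uM–3 nM; Data were normalised to basal cells and 10 uM MG-132 wells.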

For assay [8], the target named is Beta-2 adrenergic receptor (Homo sapiens) (UniProt P07550). Briefly: qHTS validation assay of beta-arrestin-biased ligands of beta2-adrenergic receptor (AID 485366). Summed up: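 Tango cells expressing recombinant beta2-AR and beta-arrestin with tTA-driven luciferase, in DMEM with 1% FBS. Compounds were titrated up to 46 microM for 18 hr at 37 degrees C. Luminescence was read 15 min after substrate; curves were fitted and class-assigned.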
Beta-2 adrenergic receptor (Homo sapiens), sequence (P07550 whole entry, looked up): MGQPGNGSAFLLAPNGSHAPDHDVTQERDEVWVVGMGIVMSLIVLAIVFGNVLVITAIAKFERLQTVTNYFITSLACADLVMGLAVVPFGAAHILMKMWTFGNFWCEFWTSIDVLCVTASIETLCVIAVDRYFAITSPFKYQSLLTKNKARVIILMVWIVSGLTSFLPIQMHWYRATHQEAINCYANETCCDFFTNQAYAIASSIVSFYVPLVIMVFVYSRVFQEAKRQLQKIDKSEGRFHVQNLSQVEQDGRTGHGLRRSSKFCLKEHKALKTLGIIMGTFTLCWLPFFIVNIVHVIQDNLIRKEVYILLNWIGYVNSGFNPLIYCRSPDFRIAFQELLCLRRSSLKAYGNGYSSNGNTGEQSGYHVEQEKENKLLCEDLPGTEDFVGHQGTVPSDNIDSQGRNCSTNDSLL

The target of assay [9] is ATP-dependent 6-phosphofructokinase (Trypanosoma brucei brucei) (UniProt O15648). Briefly: qHTS Validation Assay to Find Inhibitors of T. brucei phosphofructokinase (AID 485368). Also: potency is read from the fitted curve at half-maximal effect. Summed up: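 Activity was read as ADP production by luminescence (ADP-Glo) after 45 min at room temperature. The enzyme was 1.25nM PFK in 0.1M TEA pH 8.0 with 0.5 mM F6P, 0.1mM ATP and 5 mM MgCl2. Compounds were titrated up to 57 uM and % activity normalized to no-enzyme and full-enzyme controls.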
ATP-dependent 6-phosphofructokinase (Trypanosoma brucei brucei), sequence (O15648 whole entry, looked up): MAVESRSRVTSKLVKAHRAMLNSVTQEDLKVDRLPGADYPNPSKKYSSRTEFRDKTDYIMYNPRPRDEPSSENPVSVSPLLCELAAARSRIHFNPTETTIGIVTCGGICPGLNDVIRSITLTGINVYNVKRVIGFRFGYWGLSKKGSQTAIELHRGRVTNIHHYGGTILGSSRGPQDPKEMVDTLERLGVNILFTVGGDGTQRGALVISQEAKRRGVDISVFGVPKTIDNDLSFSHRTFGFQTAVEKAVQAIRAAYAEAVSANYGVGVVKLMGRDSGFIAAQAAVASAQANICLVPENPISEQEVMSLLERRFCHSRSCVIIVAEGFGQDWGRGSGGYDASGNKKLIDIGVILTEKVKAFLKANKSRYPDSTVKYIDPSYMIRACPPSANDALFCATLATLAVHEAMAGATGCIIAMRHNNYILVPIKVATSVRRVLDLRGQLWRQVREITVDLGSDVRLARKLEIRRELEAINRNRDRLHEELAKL

Assay [10] can be described thus: High Content Imaging Cell-Based qHTS for Inhibitors of the mTORC1 Signaling Pathway in MEF Cells (AID 2667). Also: potency is read from the fitted curve at half-maximal effect. Put shortly:
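Immunofluorescence for rpS6 phosphorylation in MEFs of Tsc2-/-, p53-/- background rescued with WT Tsc2. Compound exposure lasted 24 hrs. Inhibition was scored against rapamycin-treated control wells.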

Inconclusive results are not listed. Calls of active or inactive are those of the source. Unless noted, calls follow the shape of the dose curve; as a rule, active = well fitted curve in the direction sought with a large enough effect; inconclusive = small, poorly fitted or top-dose-only effect, or another doubt; inactive = no such curve, though single readings can be large; an effect the other way counts as inactive or inconclusive.

Tumor susceptibility gene 101 protein (Homo sapiens), sequence (Q99816 whole entry, looked up, the tested form may be a part): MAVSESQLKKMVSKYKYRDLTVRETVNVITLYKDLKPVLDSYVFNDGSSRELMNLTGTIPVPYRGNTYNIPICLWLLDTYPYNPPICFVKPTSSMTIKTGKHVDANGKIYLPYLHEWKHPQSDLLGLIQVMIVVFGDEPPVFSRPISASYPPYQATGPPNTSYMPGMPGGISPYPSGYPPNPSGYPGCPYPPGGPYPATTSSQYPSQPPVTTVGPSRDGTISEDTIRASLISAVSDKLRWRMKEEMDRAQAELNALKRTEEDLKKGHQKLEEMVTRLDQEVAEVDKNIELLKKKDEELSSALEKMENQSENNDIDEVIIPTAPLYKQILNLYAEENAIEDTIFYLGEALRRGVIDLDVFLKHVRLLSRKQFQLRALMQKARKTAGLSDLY
Ubiquitin carboxyl-terminal hydrolase 2 (Homo sapiens), sequence (O75604 whole entry, looked up): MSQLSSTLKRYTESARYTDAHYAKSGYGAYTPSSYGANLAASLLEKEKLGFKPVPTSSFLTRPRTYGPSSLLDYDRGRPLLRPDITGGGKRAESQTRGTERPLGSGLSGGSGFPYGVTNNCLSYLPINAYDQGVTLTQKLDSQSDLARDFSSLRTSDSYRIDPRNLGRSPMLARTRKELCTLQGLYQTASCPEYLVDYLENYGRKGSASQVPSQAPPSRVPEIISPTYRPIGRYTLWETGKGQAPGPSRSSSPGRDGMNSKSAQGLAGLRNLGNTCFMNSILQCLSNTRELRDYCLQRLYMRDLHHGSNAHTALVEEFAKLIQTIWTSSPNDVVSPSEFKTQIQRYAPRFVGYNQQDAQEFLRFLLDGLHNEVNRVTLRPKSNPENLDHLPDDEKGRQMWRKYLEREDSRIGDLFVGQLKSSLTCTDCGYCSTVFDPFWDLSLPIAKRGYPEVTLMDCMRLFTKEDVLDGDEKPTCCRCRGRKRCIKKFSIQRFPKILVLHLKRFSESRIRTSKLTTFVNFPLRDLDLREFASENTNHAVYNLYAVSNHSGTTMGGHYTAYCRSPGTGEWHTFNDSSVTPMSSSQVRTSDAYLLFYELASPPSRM

For `CC(C)NP(=O)(NC(C)C)OP(=O)(NC(C)C)NC(C)C`, the Potency entry in assay [1], in [2], in [3], in assay [4], in assay [5] and in [7] was “inactive” throughout. Further, the result in [6] and in assay [8] was inactive.
Consider `O=S1(=O)N(CCN2CC=C(c3c[nH]c4cc(F)ccc34)CC2)c2cccc3c2N1CCC3`, for which the Potency entry in [1], in [2], in [4] and in assay [7] was “inactive” in each case. For the same molecule, the Potency in [3] was 14.1 µM (active). Also, the result in assay [6] and in assay [8] was inactive.
As for `CC(C)(C)c1cc(C=C(C#N)C#N)cc(C(C)(C)C)c1O`, the Potency is 4.14 µM (active) in [1], 2.51 µM (active) in [2] and 0.158 µM (active) in assay [3]. In assay [4], the Potency result is “inactive”. For the same molecule, the result in assay [6] and in [8] was inactive.
Regarding `CC12NC(Cc3ccccc31)c1ccccc12` (stereo unspecified), the Potency result in [1], in [2], in [3], in [4] and in assay [7] was “inactive” each time. The molecule was classed as inactive in assay [6] and in assay [8].
`CCN(CCCl)Cc1ccccc1Br`: the Potency result in assay [1], in assay [2], in [3], in assay [4], in [5] and in assay [7] was “inactive” each time. The Potency result in assay [9] is “inactive”. Besides, the molecule was called inactive in assay [6] and in assay [8].
For `C=CCN1CCC23c4c5ccc(O)c4O[C@H]2C(=O)CC[C@@]3(O)C1C5` (stereo partly specified), the Potency entry in [1], in assay [2], in assay [3], in assay [4], in assay [5] and in [7] was “inactive” in each case. In addition, in assay [9], the Potency result is “inactive”. The result in assay [6] and in [8] was inactive.
With `CCCn1c(=O)c2[nH]c(C3CCCC3)nc2n(CCCOC(=O)c2ccc(S(=O)(=O)F)cc2)c1=O`, the Potency result in assay [1], in assay [2], in assay [4] and in assay [5] was “inactive” in each case. Also, the molecule was called inactive in assay [6] and in [8].
In the case of `N[C@@]1(C(=O)O)CC[C@@H](C(=O)O)C1`, the Potency result in assay [1], in assay [2], in assay [3], in [4], in assay [5] and in assay [7] was “inactive” throughout. Further, the result in assay [6] and in [8] was inactive.
For the molecule `COc1ccc2c(c1)c(CCN1CCOCC1)c(C)n2C(=O)c1cccc(Cl)c1Cl`, the Potency result in assay [10], in assay [4], in assay [5] and in assay [9] was “inactive” each time. In addition, the molecule was called inactive in [6] and in [8].
Regarding `NC(Cc1ccc(N(CCCl)CCCl)cc1)C(=O)O` (stereo unspecified), the Potency result in assay [1], in assay [3], in assay [4], in assay [5] and in assay [9] was “inactive” each time. Besides, the Potency in assay [2] is 8.91 µM (active). For the same molecule, the outcome in assay [6] and in [8] was inactive.
`CCCN(CCC)CCc1ccc(O)c(O)c1`: the Potency entry in assay [1], in assay [2], in assay [3], in assay [4], in [5] and in [7] was “inactive” in each case. The outcome in [6] and in [8] was inactive.
Turning to `CN1CCC(c2c[nH]c3ccc(O)cc23)CC1`, the Potency entry in assay [1], in assay [2], in assay [3], in assay [4], in assay [5] and in assay [7] was “inactive” throughout. The Potency result in [9] was “inactive”. For the same molecule, the molecule was classed as inactive in assay [6] and in assay [8].
Consider `O=C1CC[C@@]2(O)C3Cc4ccc(O)c5c4C2(CCN3CC2CC2)[C@H]1O5` (stereo partly specified), for which the Potency entry in [1], in assay [2], in assay [3], in [5] and in assay [7] was “inactive” throughout. For the same molecule, the outcome in assay [6] and in [8] was inactive.
`O=C(O)c1cc[c]([Hg][Cl])cc1`: the Potency result in assay [1], in [2], in assay [3] and in [4] was “inactive” each time. Also, the result in assay [6] and in [8] was inactive. Moreover, the Potency in assay [9] is 0.269 µM (active).
With `c1ccc2c(N3CCNCC3)cccc2c1`, the Potency result in [10], in assay [2], in assay [3], in assay [4], in [5] and in assay [9] was “inactive” in each case. Further, the molecule was classed as inactive in assay [6] and in [8].
On to `C[N+](C)(C)CC#CCN1CCCC1=O`, for which the Potency entry in [1], in assay [2], in [3], in [4], in assay [7] and in [9] was “inactive” throughout. The molecule was called inactive in [6] and in [8].
Regarding `NCC(CP(=O)(O)O)c1ccc(Cl)cc1` (stereo unspecified), the Potency result in assay [1], in assay [2], in assay [3], in assay [4], in [5] and in [9] was “inactive” in each case. The outcome in assay [6] and in assay [8] was inactive.
Take `Cc1sc2ccccc2c1CC1=NCCN1`: the Potency result in assay [1], in assay [2], in assay [3], in assay [4], in [5] and in assay [7] was “inactive” in each case. Further, the Potency entry in assay [9] is “inactive”. Also, the call in [6] and in assay [8] was inactive.
For the molecule `c1ccc2c(c1)[I+]c1ccccc1-2`, the Potency in [10] was 0.0585 µM (active); in assay [2], 0.251 µM (active); in assay [3], 6.31 µM (active). In addition, the Potency result in assay [4] and in [9] was “inactive” each time. In addition, the call in assay [6] and in [8] was inactive.
For `Cc1c2ccncc2c(C)c2c1[nH]c1ccccc12`, the Potency entry in assay [10] and in assay [4] was “inactive” each time. Moreover, the Potency in assay [3] was 7.08 µM (active). The result in assay [6] and in assay [8] was inactive.
`COc1ccc2[nH]c3c(c2c1)CCNC3`: the Potency result in [1], in [2], in assay [3], in assay [4], in assay [5] and in [7] was “inactive” each time. In assay [9], the Potency entry was “inactive”. Further, the call in [6] and in [8] was inactive.
With `C[C@]12Cc3cn4c(nc3C=C1CCC1C2CC[C@@]2(C)[C@H]1CC[C@@]2(O)C#N)nc1ccccc14` (stereo partly specified), the Potency result in [1], in assay [2], in assay [4] and in [5] was “inactive” each time. The Potency in assay [3] was 12.6 µM (active); in [7], 13 µM (active). For the same molecule, the outcome in assay [6] and in assay [8] was inactive.
With `C=CCN1CC[C@]23c4c5ccc(O)c4O[C@H]2/C(=N/NC(=O)c2ccccc2)CC[C@@]3(O)[C@H]1C5`, the Potency result in assay [1], in assay [2], in assay [3], in [4], in assay [5] and in [7] was “inactive” in each case. The molecule was called inactive in [6] and in [8].
Turning to `COc1ccc(CNC(=O)/C=C/c2ccc3[nH]cc(CCN(C)C)c3c2)cc1`, the Potency entry in assay [1], in assay [2], in assay [3], in [4], in assay [7] and in assay [9] was “inactive” throughout. Further, the outcome in assay [6] and in assay [8] was inactive.
As to `CC1(C(=O)O)C2CCC(O2)C1(C)C(=O)O` (stereo unspecified), the Potency in [10] is 3.69 µM (active). The Potency result in assay [4], in assay [5] and in assay [9] was “inactive” in each case. In addition, the outcome in assay [6] and in [8] was inactive.
As for `CCS(=O)(=O)Nc1cccc(C(=C2CCCCC2)c2cnc[nH]2)c1`, the Potency entry in assay [1], in assay [2], in [3], in [4], in assay [5] and in [7] was “inactive” throughout. Also, in assay [9], the Potency result was “inactive”. Also, the molecule was called inactive in assay [6] and in [8].
As to `CCCN1CCc2cccc3c2[C@H]1Cc1ccc(O)c(O)c1-3`, the Potency result in [10] and in [4] was “inactive” throughout. Also, the molecule was called inactive in [6] and in assay [8]. Further, the Potency in assay [9] is 12 µM (active).
As for `O=c1c2ccccc2[se]n1-c1ccccc1`, the Potency result in assay [10] and in [4] was “inactive” each time. Besides, the Potency in assay [5] was 4.74 µM (active); in assay [9], 1.51 µM (active). The result in [6] and in [8] was inactive.
As to `N#CC(C#N)=Cc1cc(O)c(O)c(O)c1`, the Potency result in assay [2] and in assay [3] was “inactive” in each case.
As to `CN1CCc2cc(O)cc3c2[C@H]1Cc1ccc(O)c(O)c1-3`, the Potency entry in assay [4], in [5] and in assay [7] was “inactive” each time. Moreover, the molecule was classed as inactive in assay [6] and in assay [8].

These data come from PubChem BioAssay (NCATS).
